Most compounds without a hit are left out; they make up all but 3.1% or so of the library.
PAFAH1B3 inh: PAFAH1B3 enzyme inhibitors, primary screen, biochemical, fluorescence polarization, human; inhibition, % at 3.39 µM; recombinant PAFAH1B3, FP-rhodamine probe; 0.28% of 340,000 active; AID 492972, 2010; Platelet-activating factor acetylhydrolase IB subunit alpha1 (Homo sapiens), Q15102;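 active = inhibition above the screen-wide average of all tested compounds plus 3 SD, cut at about 25% in these data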;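 note: 0% = enzyme with DMSO only and 100% = wells lacking PAFAH1B3 protein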
PAFAH1B2 inh: PAFAH1B2 enzyme inhibitors, primary screen, biochemical, fluorescence polarization, human; Platelet-activating factor acetylhydrolase IB subunit alpha2 (Homo sapiens), P68402; recombinant PAFAH1B2, FP-rhodamine activity probe; inhibition, % at 3.39 µM; 1.2% of 340,000 active;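 active = inhibition above the mean of all tested compounds plus 3 SD, cut at about 24% in these data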;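 note: 0% = enzyme with DMSO and 100% = wells lacking PAFAH1B2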
Rin1-Abl PPI inh: inhibitors of Rin1-Abl protein binding, primary screen, biochemical, TR-FRET | Tyrosine-protein kinase ABL1 (Homo sapiens) + Ras and Rab interactor 1 (Homo sapiens), … | inhibition, % at 7.35 µM | 0.4% of 360,000 active; in the data active = inhibition above about 5%, passing the limit was not always enough
eLon inh: inhibitors of E. coli Lon protease, primary screen, biochemical, fluorescence polarization. purified E. coli Lon protease. inhibition, % at 7.94 µM. 0.42% of 360,000 active. AID 602123, 2011; in the data active = inhibition above about 13%, passing the limit was not always enough;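 note: 0% = enzyme with probe and DMSO and 100% = no enzyme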
pPAFAH inh: pPAFAH enzyme inhibitors, primary screen, biochemical, fluorescence polarization, human; recombinant pPAFAH, FP-rhodamine probe fluorescence polarization; AID 463082, 2010; 1.5% of 330,000 active; inhibition, % at 3.39 µM;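 active = inhibition above the mean inhibition across the screen plus 3 SD, cut at about 25% in these data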;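 note: inhibitors block binding of the rhodamine activity-based probe so polarization drops; 0% = enzyme with DMSO and 100% = wells lacking pPAFAH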
Target sequence (Q13093 whole entry, looked up): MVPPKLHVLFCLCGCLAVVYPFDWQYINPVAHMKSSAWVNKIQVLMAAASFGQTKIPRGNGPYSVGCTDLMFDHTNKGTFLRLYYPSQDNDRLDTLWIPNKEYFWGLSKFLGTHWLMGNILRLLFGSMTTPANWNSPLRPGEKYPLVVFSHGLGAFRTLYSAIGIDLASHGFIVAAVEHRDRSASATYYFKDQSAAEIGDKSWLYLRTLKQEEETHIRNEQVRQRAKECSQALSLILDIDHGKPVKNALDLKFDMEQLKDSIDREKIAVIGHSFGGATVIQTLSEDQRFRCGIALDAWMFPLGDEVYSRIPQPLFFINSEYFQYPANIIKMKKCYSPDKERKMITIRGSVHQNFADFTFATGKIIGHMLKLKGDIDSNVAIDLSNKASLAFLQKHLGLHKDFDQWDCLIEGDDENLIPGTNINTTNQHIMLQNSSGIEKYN
PAFAH2 inh: PAFAH2 enzyme inhibitors, primary screen, biochemical, fluorescence polarization, human; Platelet-activating factor acetylhydrolase 2, cytoplasmic (Homo sapiens), Q99487; AID 492956, 2010; recombinant PAFAH2, FP-rhodamine activity probe; inhibition, % at 3.39 µM; 0.99% of 340,000 active;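 active = inhibition above the mean over all tested compounds plus 3 SD, cut at about 30% in these data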;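 note: inhibitors block probe labeling of enzyme so polarization drops; 0% = enzyme with DMSO and 100% = wells lacking PAFAH2 protein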
eLon confirm: E. coli Lon protease inhibitor retest, confirmation, biochemical, fluorescence polarization. 31% of 1,400 active. purified E. coli Lon. shares compounds with eLon inh. inhibition, % at 7.94 µM. AID 602230, 2012; in the data active = inhibition above about 16%;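 note: 0% = enzyme with probe and DMSO and 100% = no enzyme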
* hit, by the source's call; i = inactive; . = no result shown; + = active, no number.

SMILES | PAFAH1B3 inh | PAFAH1B2 inh | Rin1-Abl PPI inh | eLon inh | pPAFAH inh | PAFAH2 inh | eLon confirm
O=C(COC(=O)c1ccc([N+](=O)[O-])o1)NCc1ccc2c(c1)OCO2 | 9 | 2 | 1 | -2 | -2 | 9 | .
Cn1c(=O)c2c(-c3ccccc3)n(-c3cccc(O)c3)cc2n(C)c1=O | . | . | -1 | 18* | . | . | 6
O=C1C(=O)c2ccccc2C(O)=C1CCCCl | 13 | 3 | 0 | 77* | 3 | -2 | 5
CC1(CCC(=O)N2CCCC(N3CCN(c4ccc(F)cc4)CC3)C2)CC1 (configuration not stated) | -3 | 6 | -2 | 13* | -3 | 4 | -7
CCCNC(=O)CS(=O)(=O)c1ccccc1 | 5 | 2 | 2 | 2 | 2 | -5 | .
CN(C)c1ccccc1-c1cc(NC=O)c2ncc(-c3cccc(C(F)(F)F)c3)n2c1 | . | . | -26 | + | . | . | +
CC1CCC2(CC1)NC(=O)N(CC(=O)NCc1ccc(F)cc1)C2=O (configuration not stated) | -1 | 9 | 5 | 6 | 0 | 0 | .
O=C(O/N=C(/c1ccccc1)c1ccncc1)c1ccc(F)cc1 | . | . | -2 | 5 | 3 | . | .
COc1cc2c(C#N)c(N3CCc4ccccc4C3)nc(N)c2c(N)n1 | 12 | 3 | 4 | 56* | 20 | 13 | -16
C[C@H]1CN([C@@H](C)CO)C(=O)CCCn2nncc2CO[C@H]1CN(C)C(=O)NC1CCCCC1 | . | . | 2 | 13* | . | . | -3
CC12CCC(C(=O)NNC(=O)c3ccc(Br)cc3)(OC1=O)C2(C)C (configuration not stated) | 6 | 3 | 3 | 18* | 1 | 8 | -17
N#Cc1cc(N2CCCCC2)c([N+](=O)[O-])cc1C#N | -4 | 1 | -2 | -5 | 2 | -1 | .
CCN1CCN(c2nc3ccccn3c(=O)c2C=O)CC1 | 8 | 10 | -1 | 20* | 3 | -3 | -3
CN(/N=C/c1ccc(N(C)C)cc1)C1=NS(=O)(=O)c2ccccc21 | -81 | -80 | -4 | 47* | -7 | -74 | i
CCN(CC(=O)NCc1cccs1)C(=O)c1cccc(S(=O)(=O)N(CC)c2ccccc2)c1 | 0 | 2 | 5 | -9 | . | -6 | .
O=C(COC(=O)c1ccccn1)NCCc1ccc(Cl)cc1 | 20 | 13 | 1 | 8 | 5 | 10 | .
COc1ccc(/C=C/c2cc(C(=O)O)c3ccccc3n2)cc1 | -2 | 5 | -6 | + | -3 | 1 | 3
C=CC[C@H](CC(=O)N(CCO)Cc1ccccc1)C(=O)N[C@@H](COC(=O)[C@@H](CC=C)CC(=O)OC(C)(C)C)Cc1c[nH]c2ccccc12 | 5 | 3 | 2 | 21* | 7 | -3 | 8
NC1=Nc2cccc3cccc1c23 | 1 | 15 | 0 | 29* | 3 | 6 | 17*
CN(CC(=O)Nc1ccc(N2CCOCC2)cc1)C(=O)c1cccc(Cl)c1Cl | 9 | 6 | -6 | -7 | -4 | 0 | .
COc1ccc(NC(=O)COC(=O)C2C3CC4OC(=O)C2C4C3)cc1 (configuration not stated) | -3 | 0 | 3 | -2 | 9 | 30 | .
N#CC1(C#N)C(c2ccccc2)OC23CCCCC2C1(C#N)C(=N)O3 (configuration not stated) | 20 | 15 | -3 | 30* | 16 | 26 | 41*
CC1CCCC(NC(=O)COC(=O)[C@@H](NC(=O)c2ccccc2Cl)C(C)C)C1C (some centres not stated) | 5 | 1 | 3 | -3 | 0 | -5 | .
Cc1ccc(-n2nc3c(=O)n(C(C)C(=O)NCc4ccccc4Cl)nc(C)c3c2C)cc1 (configuration not stated) | 0 | 1 | -2 | -1 | 1 | 4 | .
COc1ccc(NS(=O)(=O)c2cccc(C(=O)N3CCOCC3)c2)cc1 | . | . | -1 | -4 | . | . | .
SMILES | PAFAH1B3 inh | PAFAH1B2 inh | Rin1-Abl PPI inh | eLon inh | pPAFAH inh | PAFAH2 inh | eLon confirm
CCOC(=O)c1cccc(NC(=O)C2CCCN(c3nnc(N4CCCC4=O)s3)C2)c1 (configuration not stated) | 1 | -3 | 1 | 2 | 3 | -2 | .
CCN(CC)S(=O)(=O)c1ccc2nnn(OCC(=O)Nc3cccc(C#N)c3)c2c1 | -4 | 4 | 5 | 18* | 2 | -9 | -5
O=C1CCSc2c1ccc1ccccc21 | 12 | 2 | 1 | -5 | . | 9 | .
COc1ccc(C(C)=O)cc1CSc1nnc(-c2ccncc2)o1 | 6 | 0 | -2 | 93* | -3 | 1 | -22
O=C(Nc1ccccc1)c1ccc(-c2ccc([N+](=O)[O-])cc2)o1 | 5 | 0 | 5 | 30* | 3 | 7 | -5
O=C(O)c1cc(S(=O)(=O)N2CCN(C(c3ccccc3)c3ccccc3)CC2)ccc1Cl | 4 | 9 | 3 | -13 | -4 | 2 | .
COc1ccccc1CN(C)CC(=O)NC1CCCc2ccccc21 (configuration not stated) | 9 | 2 | -2 | -1 | 3 | 2 | .
O=C(O)CN1C(=O)C(=O)N(Cc2ccc(Cl)cc2Cl)C1=O | 5 | 25* | 1 | 18* | 6 | -3 | 17*
Cc1ccc(C)c(NC(=O)CN(C)C(=O)c2ccc(-c3cccc(C(F)(F)F)c3)o2)c1 | 2 | 8 | -2 | -6 | 12 | 3 | .
Cc1ccc2cccc(N)c2n1 | 5 | 3 | 3 | 31* | 5 | 7 | 1
Cc1ccc(C(C)C)c(OCC(=O)NN=C2CCCC(=O)C2)c1 | 13 | 5 | 2 | 43* | 9 | 9 | -29
CCCCN(C=O)c1c(CC)nc2ccc(C(=O)N(C)Cc3ccccc3)cn12 | . | . | -2 | -6 | . | . | .
Nc1[nH]c(C(=O)c2ccccc2)c(-c2cccnc2)c1C(=O)NCCc1ccc(Cl)cc1Cl | . | . | . | + | . | . | -1
COc1ccc(NS(=O)(=O)c2ccc(N3CCCC3)c(N)c2)cc1 | 8 | 7 | 4 | -3 | 2 | 5 | .
CC(C)C[C@H]1CN(CCCC[C@H]2CNC(=O)C(=O)N2Cc2ccccc2)C(=O)C(=O)N1CC1CCCCC1 | . | . | . | 3 | . | . | .
O=[n+]1c2c(n([O-])c3cc(F)c(N4CCCC4)cc31)CCC2 | 3 | 3 | -26 | 151* | 6 | 0 | 190*
